KCNQ2 enhance = potentiators of rat KCNQ2 potassium channel | actives 0.54% (n = 310,000) | Potassium voltage-gated channel subfamily KQT member 2 (Rattus norvegicus), O88943 | CHO-K1 KCNQ2, FluxOR thallium flux fluorescence; stronger effect = higher value | B-score at 10 µM;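 active = fluorescence ratio B-score at least 3 SD of library B-scores, with initial fluorescence B-score within 3 of them, cut at about 5.3 in these data; same plate scores as AID 2156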;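 also: B-score of peak minus minimum over baseline fluorescence ratio after K+ and Tl+ stimulus; positive B-score means potentiation of KCNQ2 with more thallium influx and brighter signal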
KCNQ2 block = rat KCNQ2 potassium channel inhibitors, primary screen, cell-based, CHO-K1, FluxOR thallium flux, B-score | 20 min; stronger effect = lower value | B-score at 10 µM | actives 1.1% (n = 310,000);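 active = fluorescence ratio B-score at most minus 3 library SDs, with starting brightness B-score within 2 library SDs, cut at about -5.5 in these data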
* hit, by the source's call; i = inactive; . = not tested or not shown. An excerpt weighted towards active compounds, which were near 1.6% of everything screened.

SMILES	KCNQ2 enhance	KCNQ2 block
CC(=O)Nc1ccc(S(=O)(=O)Nc2nc3ccccc3nc2N2CCCC2)cc1	0.29	i
O=C(COc1ccccc1)Nn1c(-c2ccccc2)nc2ccccc2c1=O	1.4	i
COc1ccc(/C(C)=N/NC(=O)c2ccccc2OCc2ccccc2)c(OC)c1	.	i
COc1ccc(-c2oc3c(CC=C(C)C)c(O[C@@H]4O[C@H](CO)[C@@H](O)[C@H](O)[C@H]4O)cc(O)c3c(=O)c2O[C@@H]2O[C@@H](C)[C@H](O)[C@@H](O)[C@H]2O)cc1	.	i
CCc1ccc2[nH]c(=O)c(CN(CCN3CCOCC3)C(=O)Nc3ccccc3F)cc2c1	.	i
Fc1cccc(CO/N=C/c2c(-c3ccccc3)nc3ccc(Cl)cn23)c1	-6.8	-6.8*
S=C(c1ccc(-c2ccc(Br)cc2)o1)N1CCCCC1	.	i
CC(C)N=c1cc2n(-c3ccc(Cl)cc3)c3ccccc3nc-2cc1Nc1ccc(Cl)cc1	-8	-8*
COc1ccc(NC2CCCN(C(=O)COc3ccc(Cl)cc3C)C2)cc1OC (centres undefined)	-6.1	-6.1*
CCc1ccc(C2C(C#N)=C(N)OC3=C2C(=O)CCC3)s1 (centres undefined)	1.3	i
Nc1ccccc1SCc1ccccc1	.	i
COC(=O)C1=C(C)N(CCc2ccccc2)C(=O)/C1=C\c1ccco1	-5.9	-5.9*
Cc1ccc(C(=O)C(C)OC(=O)Cc2c[nH]c3ccccc23)cc1 (centres undefined)	.	i
NCCOc1ccc(C23CC4CC(CC(C4)C2)C3)cc1	.	i
O=C(NC1CC2CCCC(C1)N2C(=O)NC1CCCCC1)c1ccccc1 (centres undefined)	0.42	i
Cc1cccc(NC(=O)CSCC(=O)Nc2ccc(S(=O)(=O)N3CCCC3)cc2)c1	.	i
CCOC(=O)N1CCN(C(=O)CSc2ccc(-c3ccccc3)nn2)CC1	2	i
CN(CC(=O)Nc1ccccc1Oc1ccccc1)Cc1ccccc1F	.	i
COC(=O)C(Nc1ccccc1Cl)(c1cc(C)c(O)c(C)c1)C(F)(F)F (centres undefined)	-8	-8*
Cc1ccc(C(=O)Nc2ncccc2O)o1	.	i
C/C(=N\NC(=O)c1ccc(Cl)c(Cl)c1)c1ccccn1	.	i
CN(CC(=O)Nc1ccc(OC(F)(F)F)cc1)C1CCCCC1	.	i
Cc1cccc(/C=N/NC(=O)c2cc(Br)ccc2OCc2ccccc2)n1	-5.9	-5.9*
Cc1ccc(S[C@@H](CCN2CC[C@H](C(C)(C)C)CCC2=O)c2ccccc2)cc1	-5.8	-5.8*
O=C(/C(=C/c1ccc(Cl)cc1)c1nc2ccccc2[nH]1)c1cccs1	-6.3	-6.3*
SMILES	KCNQ2 enhance	KCNQ2 block
Cc1cc(OCC(=O)N2CCc3ccccc3C2)c2c(-c3ccccc3)cc(=O)oc2c1	-7.5	-7.5*
O=C(CCCn1c(=S)[nH]c2cc3c(cc2c1=O)OCO3)N1CCN(c2ccccc2F)CC1	.	i
C=CCn1c(SCc2c(C)noc2C)nc2cc(C(=O)O)ccc2c1=O	0.07	i
COc1ccc(C(=O)Nn2c(SCc3ccc([N+](=O)[O-])cc3)nc3ccccc3c2=O)cc1	-6.2	-6.2*
COc1ccc(OC)c(C(=O)c2c(C)oc3cc([N+](=O)[O-])c(O)c([N+](=O)[O-])c23)c1	0.84	i
COc1ccc(-c2cc(C(F)F)n3ncc(C(=O)Nc4cccc(S(=O)(=O)N5CCOCC5)c4)c3n2)cc1	.	i
CCCn1c(=N)c(S(=O)(=O)c2ccccc2)cc2c(=O)n3ccccc3nc21	1.3	i
Cc1cccc(C(=O)NC2C(=O)NNC2c2ccc(Cl)cc2)c1 (centres undefined)	.	i
COc1cccc(NC(=O)C(c2ccccc2)N2CCCCC2)c1 (centres undefined)	.	i
O=C(Cn1c(=O)n(CC(=O)NCc2ccccc2)c2ccccc21)NCc1ccccc1	.	i
O=C(Cc1ccc(Cl)cc1)Nc1ccc(Br)cc1	3.2	i
COc1ccc(CN(CCN(C)C)c2ccccn2)cc1	1.3	i
Cc1ccc2nc(NC(=O)c3ccco3)sc2c1	0.98	i
CCOc1ccc(Cc2c(Cl)nc(SC)nc2N(C)C)cc1	-7.2	-7.2*
Cc1ccccc1OCC(O)CN1C(=O)c2ccccc2C1=O (centres undefined)	.	i
COc1cccc(-c2nc(C(=O)NCC3CCCO3)cc3c2[nH]c2ccccc23)c1 (centres undefined)	-5.7	-5.7*
Cc1ccc(NC(=O)NC2=N/C(=C(/C#N)C(=O)N3CCCC3)c3ccccc32)cc1	-7	-7*
Nc1cccc2c3c(oc12)CCCC3	0.41	i
CC1CCN(c2oc(Cc3cccc4ccccc34)nc2C#N)CC1	-5.9	-5.9*
Fc1cccc(Cc2noc(CN3CCCCC3CCc3ccccn3)n2)c1 (centres undefined)	.	i
Cn1c2ccccc2c2cc(C(=O)OCC(=O)N3CC(=O)Nc4ccccc43)sc21	.	i
O=C1CCCc2c1nc(-c1ccccc1)n2O	0.52	i
Cc1ccccc1CS(=O)(=O)c1nnc([C@H](CC(C)C)NC(=O)OC(C)(C)C)o1	-5.6	-5.6*
